# Assay outcomes (PubChem BioAssay)
# Sampled rows, rich in hits. Any-hit rate of the full collection: about 3.9%.
# ALR H2O2 inh: human ALR oxidase inhibition via reduced H2O2; purified ALR, DTT oxidation, H2O2 HRP-luminol luminescence; inhibition, % (test concentration not listed); actives 3.8% (n = 290,000); AID 485317;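 active = mean replicate inhibition above about 79%, with every replicate also reaching it, limit read from the data; inconclusive = only one of the two criteria met; inactive = mean below limit and not every replicate reaching it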
# Target sequence (P55789 whole entry, looked up): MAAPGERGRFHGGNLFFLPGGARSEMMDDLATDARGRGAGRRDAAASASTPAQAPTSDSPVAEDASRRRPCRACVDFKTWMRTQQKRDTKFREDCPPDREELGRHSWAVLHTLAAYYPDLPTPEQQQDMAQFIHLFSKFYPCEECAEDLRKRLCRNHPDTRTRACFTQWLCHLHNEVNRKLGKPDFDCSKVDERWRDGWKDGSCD
# NSD2 HMT inh: blocks human histone methyltransferase NSD2; actives 0.54% (n = 310,000); inhibition, % at 12.5 µM; NSD2 peptide methylation, AlphaScreen, 120 min; in the data active = inhibition above about 50%
# Glyco luc inh: blocks N-linked glycosylation in D54 reporter cells | D54 ERlucT glycosylation luciferase reporter, 24 h; percent of 100 nM tunicamycin response | actives 0.23% (n = 360,000) | reporter increase, % at 12.5 µM;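 active = mean luciferase reporter signal, scaled so untreated is 0 and the glycosylation-blocking control 100, at or above a set limit in every replicate; inconclusive = mean reaches the limit but not every replicate does; inactive = mean below the limit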;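 note: luciferase carries N-glycosylation sites so blocking glycosylation raises the light; 0% = median of neutral control wells and 100% = median of 100 nM tunicamycin wells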
# Casp6 inh: caspase-6 (human) enzyme inhibition; P55212; inhibition, % at 12.5 µM; purified caspase-6, Z-VEID-R110 cleavage fluorescence; AID 686996; actives 0.53% (n = 350,000);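 active = mean inhibition across replicates at least about 35%, with every replicate also reaching that limit, limit read from the data; inconclusive = only one of the two criteria met; inactive = neither criterion met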;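 note: 0% = median of neutral control wells and 100% = no fluorescence left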
# Target sequence (P55212 24-179 limits assumed): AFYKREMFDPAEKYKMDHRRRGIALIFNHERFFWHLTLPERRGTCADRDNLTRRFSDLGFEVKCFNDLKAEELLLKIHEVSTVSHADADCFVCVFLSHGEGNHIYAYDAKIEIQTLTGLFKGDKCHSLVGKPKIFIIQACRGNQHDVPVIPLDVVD
# Target sequence (P55212 194-293 limits assumed): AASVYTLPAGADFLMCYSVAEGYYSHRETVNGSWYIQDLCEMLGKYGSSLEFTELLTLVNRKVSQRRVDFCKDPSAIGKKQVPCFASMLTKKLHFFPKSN
# Mot1-301 SUMO: SUMOylation pathway inhibition by Mot1-301 growth rescue. S. cerevisiae Mot1-301 growth rescue, ATP luminescence, 38.5C; percent above DMSO median, 100 means doubled. AID 2716. growth rescue, % at 18.8 µM. actives 1% (n = 320,000);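 active = every valid replicate shows activation above 250% relative to neutral control wells; inactive = the rest, any valid replicate at or below 250%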;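 note: OY570 slx delta 5 strain wells were the positive control but not used for scaling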
# CDK5 inh: CDK5/p35 (human) kinase inhibition | Q00535+Q15078 | actives 0.01% (n = 330,000) | Recombinant CDK5/p35, ADP-Glo luminescence, 60 min | inhibition, % at 10 µM | AID 488839;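 active = highest replicate inhibition of at least 50% and at least 75% of replicates reaching 50%; inconclusive = only one of the two criteria met; inactive = both criteria failed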;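 note: plate controls were DMSO neutral control for no effect and GW8510 at 10 µM for full effect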
# Starred values were filed as active, the others as inactive; ? = inconclusive; · = not tested or not shown.
SMILES,ALR H2O2 inh,NSD2 HMT inh,Glyco luc inh,Casp6 inh,Mot1-301 SUMO,CDK5 inh
CC(C)c1ccc(NC2CCCN(C(=O)c3cc(C(C)C)nc(N)n3)C2)cc1 (configuration not stated),97*,6,-1,0,-2,·
COc1ccc(O)c(CNc2ccccc2F)c1,99*,2,-1,-1,5,-2
COc1ccc(-c2nc3n(n2)C(c2ccccc2)C2=C(CCCC2=O)N3)cc1OC (configuration not stated),97*,0,1,·,·,-5
CCC(=O)N1CC2(C1)[C@H](c1ccc(-c3ccccc3)cc1)[C@H](CO)N2S(C)(=O)=O,·,·,·,2,·,·
O=C1NN(c2ccccc2)C(=O)C1=Cc1ccccc1,·,2,0,3,·,·
CCCCOc1ccc(C(=O)CCN2CCOCC2)cc1,98*,18,-6,-1,44,1
c1ccc2c(C3=NNC(=NC4CC4)SC3)c[nH]c2c1,99*,3,-19,·,-2,-3
CC(C)OC(=O)N(C)C[C@H]1OCc2ccccc2-c2ccccc2C(=O)N([C@H](C)CO)C[C@H]1C,·,·,·,1,·,·
COc1ccc(CNC(=O)N(C)C[C@H]2OCc3ccccc3-c3c(n(C)c4ccccc34)C(=O)N([C@@H](C)CO)C[C@@H]2C)cc1,·,·,·,7,·,·
CCN(CC)C(=O)CSc1nsc(SCC(=O)N(CC)CC)c1C#N,-2,-3,0,0,-6,2
O=C(COC(=O)c1cccs1)Nc1nc(-c2ccccc2)cs1,88*,0,3,2,-14,1
CC(C)c1ccc(OCCCCN2CCCCC2)cc1,1,1,0,-12,352*,2
CCCNC(=O)N1CC2(C1)CN(C(=O)CC)[C@H](CO)c1c2c2ccc(OC)cc2n1C,·,·,·,-3,·,·
CO[C@H]1O[C@H](CO)[C@@H](OC(=O)c2ccc(Br)cc2)[C@H](OC(=O)c2cc3ccccc3[nH]2)[C@H]1OC(=O)c1cc2ccccc2[nH]1,·,·,·,-1,·,·
COc1ccc(N=c2scc(-c3ccc(OC)cc3)n2CCO)cc1,86*,28,-4,·,13,1
Nc1ccccc1C(=O)N1CCC(O)(c2ccc(Cl)cc2)CC1,5,-1,0,-3,325*,-2
Cc1ccc(C(=O)c2coc3ccc(O)c(Cl)c23)cc1,98*,·,-3,·,11,1
COCC(=O)Nc1ccc2c(c1)C(=O)N(C)C[C@@H](OC)[C@H](C)CN(CC1CC1)[C@@H](C)CO2,·,·,·,-9,·,·
CCN1CCN(C(=S)NCCOC)CC1,-20,1,2,2,-3,1
Cc1ccc(N2C(=O)CS(=O)C(c3ccccc3)C2=O)cc1C (configuration not stated),98*,4,2,10,6,5
COc1ccc2c3c(n(C)c2c1)[C@H](CO)N(Cc1cc(F)ccc1F)CC31CN(C(=O)C2CC2)C1,·,·,·,0,·,·
NC(=O)C1CCN(c2nc(-c3ccc4occc(=O)c4c3)cs2)CC1,99*,·,2,·,-2,1
COCCn1nnnc1C(c1ccccc1)N1CCN(c2ccccc2)CC1 (configuration not stated),97*,-3,·,·,-2,2
O=C(CN1CCN(Cc2ccccc2)C1=O)NCc1ccc(Cl)cc1,5,-1,-1,·,18,1
CCCCNC(=O)C1C(c2ccc(C(F)(F)F)cc2)=Nc2ccccc2N1C(C)=O (configuration not stated),·,-1,·,2,·,·
SMILES,ALR H2O2 inh,NSD2 HMT inh,Glyco luc inh,Casp6 inh,Mot1-301 SUMO,CDK5 inh
CNc1nc(NCc2ccccc2)c2ccccc2n1,·,5,11,-3,-3,0
CCOc1cc(-c2c(C#N)c(N)nc3c2CCCC3C)ccc1O (configuration not stated),98*,-1,3,·,305,2
C[C@H]1CN([C@@H](C)CO)C(=O)c2cccc(NS(=O)(=O)c3ccc(Cl)cc3)c2O[C@H]1CN(C)S(=O)(=O)c1cccs1,·,·,·,0,·,·
O=C(NCCCN1CCCC1=O)Nc1cc(Cl)ccc1Cl,-4,14,3,-7,7,1
Cc1ccc(NC2CCCN(C(=O)CCC3=NNC(=O)CC3)C2)cc1C (configuration not stated),98*,0,1,2,52,0
CCN(c1ccccc1)S(=O)(=O)c1ccc(C(=O)NC2CCN(Cc3ccccc3)CC2)cc1,-7,1,48*,·,-5,1
CN1C(=O)c2cc(NC(=O)C3CCCCC3)ccc2OC[C@@H]2O[C@H](CC(=O)NCC3CCCCC3)CC[C@@H]21,·,·,·,-4,·,·
O=C1Nc2ccc(Br)cc2C1=Nc1cccnc1,-11,67*,6,7,4,·
S=c1[nH]nc(COc2ccc(Cl)cc2Cl)n1-c1ccccc1,84*,18,1,3,18,2
COCC(=O)N[C@@H]1CC[C@@H](CC(=O)N2CCCCC2)O[C@H]1CO,·,·,·,-3,·,·
O=C(O)/C=C/c1ccc(O)c(O)c1,98*,·,0,6,-5,0
Cc1oc(-c2ccccc2F)nc1CS(=O)CC(=O)NCc1ccc2c(c1)OCO2 (configuration not stated),99*,·,2,1,-3,-11
C[C@@H]1CN([C@@H](C)CO)C(=O)c2cccc(N(C)C)c2O[C@@H]1CN(C)Cc1ccc(Oc2ccccc2)cc1,·,·,·,2,·,·
O=C(N/N=C/c1ccccc1)NC1CCCCC1,-4,0,2,·,-24,1
O=C(CSc1nnc(-c2ccccn2)n1Cc1ccco1)c1ccc(Cl)cc1,97*,4,0,·,4,0
COc1ccc(N2CCN(C(=O)C3CCN(S(=O)(=O)c4cccs4)CC3)CC2)cc1,45,3,-5,0,17,-1
COc1ccc2[nH]c(C(=O)O)c(CCNC(C)=O)c2c1,·,-2,2,·,119,3
CC=Cc1ccc2n(c1=O)C[C@@H]1[C@@H](CO)[C@H](C(=O)N[C@@H](C)c3ccccc3)[C@H]2N1Cc1cncnc1 (mixture of isomers),·,·,·,1,·,·
O=C(O)CCCNc1cc(N2CCN(C(=O)c3ccco3)CC2)c2noc3c2c1C(=O)c1ccccc1-3,19,78*,0,29,2,1
O=C(c1ccccc1)C(CN1CCCCC1)c1ccccc1 (configuration not stated),·,·,-18,-2,·,1
COc1ccccc1CNC(=O)CS(=O)Cc1nc(-c2ccc(OC)c(OC)c2)oc1C (configuration not stated),99*,0,3,0,1,0
Oc1ccc(-c2cn3cc(C(F)(F)F)ccc3n2)cc1,90*,-3,-15,·,89,3
CN(CCCN1c2ccccc2CCc2ccccc21)CC(=O)c1ccc(Cl)cc1,98*,·,·,·,6,·
COc1ccc(-c2cccc(C3CC=CC4C3C(=O)N(Cc3ccccc3)C4c3ccc4ccccc4c3)c2)cc1 (configuration not stated),·,·,1,·,64,-1
Cc1c(C2(O)CCCCC2)[nH]c2ccc(C(F)(F)F)cc12,-1,·,-9,7,301*,-2
